Measurements as given in PubChem BioAssay (EPA / NIEHS).
Results filed as inconclusive are left out. The source made the active and inactive calls. Rule for the calls, unless noted: active = hit-call score of the fitted dose curve at least 0.9, where 1 is the maximum; inactive = score below 0.9.

target: Nuclear receptor subfamily 4 group A member 2 (Homo sapiens) (UniProt P43354); assay: ATG_NURR1_TRANS: Attagene TRANS-FACTORIAL HepG2 Assay for human Nuclear Receptor Related Protein 1 (NURR1) (AID 2282985; active = hit-call score of the fitted dose curve at least 0.9, where 1 is the maximum); details: HepG2 Attagene TRANS reporter, mRNA readout
Sequence (P43354 whole entry, looked up): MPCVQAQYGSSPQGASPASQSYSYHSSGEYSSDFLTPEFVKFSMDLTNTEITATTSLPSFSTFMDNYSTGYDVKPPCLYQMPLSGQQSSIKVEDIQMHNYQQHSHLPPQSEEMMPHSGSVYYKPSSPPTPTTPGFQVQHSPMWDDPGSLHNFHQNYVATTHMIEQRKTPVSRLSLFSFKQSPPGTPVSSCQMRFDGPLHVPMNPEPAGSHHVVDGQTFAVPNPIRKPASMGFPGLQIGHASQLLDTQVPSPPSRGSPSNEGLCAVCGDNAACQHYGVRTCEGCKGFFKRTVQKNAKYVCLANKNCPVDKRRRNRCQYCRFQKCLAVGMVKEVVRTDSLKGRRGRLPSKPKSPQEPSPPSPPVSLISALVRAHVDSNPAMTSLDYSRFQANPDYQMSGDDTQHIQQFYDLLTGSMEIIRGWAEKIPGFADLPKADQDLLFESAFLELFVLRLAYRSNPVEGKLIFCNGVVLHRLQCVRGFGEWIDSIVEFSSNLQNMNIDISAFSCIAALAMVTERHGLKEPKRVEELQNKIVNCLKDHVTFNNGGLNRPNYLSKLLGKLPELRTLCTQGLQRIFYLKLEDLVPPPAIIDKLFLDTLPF
How it was run: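 After 24 h chemical dosing, total RNA from transiently transfected HepG2 cells was reverse-transcribed and reporter cDNA PCR-amplified, FAM-labelled and analysed by capillary electrophoresis. Activity fitted in positive direction, DMSO as negative control.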

SMILES | outcome | AC50
CCCCOCC(C)O (centres undefined) | inactive | 
CC(=O)c1ccc(S(=O)(=O)NC(=O)NC2CCCCC2)cc1 | inactive | 
C=CC(=O)NCOCCCC | inactive | 
CC1OC(=O)C(C)OC1=O (centres undefined) | inactive | 
CC1=CCC2CC1C2(C)C (centres undefined) | inactive | 
O=S(=O)(O)c1ccc(N=Nc2c(O)ccc3ccccc23)cc1 | inactive | 
CCCCOC(=O)C(C)CC (centres undefined) | inactive | 
O=C(O)C1CCC(C(=O)O)CC1 (centres undefined) | inactive | 
Nc1ccc(C(=O)O)cc1 | inactive | 
O=C(Oc1ccccc1)c1ccccc1O | inactive | 
CCCCCCO | inactive | 
CC(C)c1ccc(O)c(C(C)C)c1 | inactive | 
COc1cc(O)c(C(=O)c2ccccc2)cc1S(=O)(=O)O | inactive | 
N#CC1(N)CCCCC1 | inactive | 
O=C(O)/C=C/c1ccccc1 | inactive | 
O=C(O)CCC(=O)O | inactive | 
O=C1CCCCC1C1CCCCC1 (centres undefined) | inactive | 
COC(=O)c1ccccc1C | inactive | 
CC(C)CCCCCOC(=O)CS | inactive | 
CC=C(C)C(C)=O |  | 44.7 µM (active)
CC/C=C\CCOC(=O)c1ccccc1O | inactive | 
CC(C)CC(=O)OCc1ccccc1 | inactive | 
C=C(C)[C@@H]1CC=C(C)CC1 | inactive | 
COCC(=O)O | inactive | 
CN(C)Cc1cc(CN(C)C)c(O)c(CN(C)C)c1 | inactive | 

target: Transcriptional activator Myb (Homo sapiens) (UniProt P10242); assay: ATG_Myb_CIS: Attagene CIS-FACTORIAL HepG2 Assay for human Myeloblastosis (Myb) Proto-Oncogene Transcription Factor (AID 2282986); details: HepG2 Attagene CIS-FACTORIAL Myb reporter transcription; actives raise or lower the signal
Sequence (P10242 whole entry, looked up): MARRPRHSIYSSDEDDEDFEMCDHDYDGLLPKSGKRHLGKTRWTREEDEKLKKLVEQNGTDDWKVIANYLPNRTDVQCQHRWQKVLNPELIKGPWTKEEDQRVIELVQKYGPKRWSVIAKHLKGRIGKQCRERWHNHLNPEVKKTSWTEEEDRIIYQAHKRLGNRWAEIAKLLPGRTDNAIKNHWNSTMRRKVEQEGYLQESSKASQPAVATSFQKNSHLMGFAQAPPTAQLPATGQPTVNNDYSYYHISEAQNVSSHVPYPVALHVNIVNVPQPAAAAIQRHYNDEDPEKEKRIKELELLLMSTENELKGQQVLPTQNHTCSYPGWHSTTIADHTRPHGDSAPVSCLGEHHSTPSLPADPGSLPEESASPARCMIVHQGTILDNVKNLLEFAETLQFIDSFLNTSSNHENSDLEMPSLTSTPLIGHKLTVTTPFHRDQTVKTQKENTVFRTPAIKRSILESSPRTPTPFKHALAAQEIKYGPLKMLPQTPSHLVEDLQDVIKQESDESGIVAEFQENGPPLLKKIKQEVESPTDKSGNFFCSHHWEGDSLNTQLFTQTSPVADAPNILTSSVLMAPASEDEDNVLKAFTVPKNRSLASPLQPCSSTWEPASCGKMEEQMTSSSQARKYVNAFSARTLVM
How it was run: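 Fluorescence signals from capillary electrophoresis of RT-PCR-amplified reporter cDNA give the read-out. Cells: HepG2 transfected with multiple cis-regulated reporter units. Exposure lasts 24 hours; DMSO defines baseline for gain or loss of signal.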

SMILES | outcome
NC(=O)Nc1ccccc1 | inactive
CCCCOCC(C)O (centres undefined) | inactive
CC(=O)c1ccc(S(=O)(=O)NC(=O)NC2CCCCC2)cc1 | inactive
C=CC(=O)NCOCCCC | inactive
CC1OC(=O)C(C)OC1=O (centres undefined) | inactive
CC1=CCC2CC1C2(C)C (centres undefined) | inactive
O=S(=O)(O)c1ccc(N=Nc2c(O)ccc3ccccc23)cc1 | inactive
CCCCOC(=O)C(C)CC (centres undefined) | inactive
O=C(O)C1CCC(C(=O)O)CC1 (centres undefined) | inactive
Nc1ccc(C(=O)O)cc1 | inactive
O=C(Oc1ccccc1)c1ccccc1O | inactive
CCCCCCO | inactive
CCC(C)N (centres undefined) | inactive
CC(C)c1ccc(O)c(C(C)C)c1 | inactive
COc1cc(O)c(C(=O)c2ccccc2)cc1S(=O)(=O)O | inactive
N#CC1(N)CCCCC1 | inactive
CC(=O)OCCc1ccccc1 | inactive

SMILES | outcome
O=C(O)/C=C/c1ccccc1 | inactive
O=C(O)CCC(=O)O | inactive
O=C1CCCCC1C1CCCCC1 (centres undefined) | inactive
COC(=O)c1ccccc1C | inactive
CCOC(=O)CC(=O)c1ccccc1 | inactive
CC(C)CCCCCOC(=O)CS | inactive
CC=C(C)C(C)=O | inactive
CC/C=C\CCOC(=O)c1ccccc1O | inactive
Cc1c(Cl)cccc1Cl | inactive
C[Si](C)(C)N[Si](C)(C)C | inactive
CC(CC(C)C)=NO | inactive
COc1nccnc1CC(C)C | inactive
C=C(C)[C@@H]1CC=C(C)CC1 | inactive
COCC(=O)O | inactive
C=Cc1cccc(C)c1 | inactive
CN(C)Cc1cc(CN(C)C)c(O)c(CN(C)C)c1 | inactive
CC(=O)CC(=O)Nc1ccccc1C | inactive
